Screens (PubChem BioAssay)
The sample as a whole holds a higher share of hits than the screen did.
RMI FANCM FP = RMI-FANCM interaction inhibition. FP signal (polarization) at 33 µM. hit rate 0.58% among 70,000. Fluorescence polarization, RMI core complex with F-MM2 peptide; active compounds read low; in the data active = FP signal below about 40
Of the large screens only hits and unclear results are named; the others gave an inactive call; ! = a repeat was not active.

CCOC(=O)c1cc(C#N)c2ccccn2c1=O	RMI FANCM FP 33
COc1cc(OC)cc(C(=O)NCC(c2ccsc2)N2CCCC2)c1 (stereo not drawn)	RMI FANCM FP 9
N#Cc1c(SCC(=O)Nc2ccccc2)nc2c(c1-c1ccc(OCc3ccccc3)cc1)CCCC2	none
O=C(Oc1ccc(NS(=O)(=O)c2ccc3ccccc3c2)cc1Cl)c1ccccc1	RMI FANCM FP 29
CCOC(=O)N1CCc2c(sc(NC(=O)CS(=O)(=O)c3ccccc3)c2C#N)C1	none
NNc1nc2cc3c(cc2s1)OCCO3	RMI FANCM FP -6
O=C(CSc1ncnc2[nH]ncc12)Nc1nc(-c2ccco2)c(-c2ccco2)s1	RMI FANCM FP -3
Cc1nccc(-c2sc(-c3cccs3)nc2C)n1	none
O=C(c1ccc(Br)o1)N1CCOCC1	none
CC(=O)Nc1nnc(-c2ccc3c(c2)OCO3)o1	none
O=C(O)C1CCCN1C(=O)c1cccs1 (stereo not drawn)	none
COc1ccc(OCC(O)CNS(=O)(=O)c2c(C)noc2C)cc1 (stereo not drawn)	none
O=C(NCCn1ncc2c(N3CCOCC3)ncnc21)c1cc2ccccc2o1	none
CCOC(=O)c1cc(C#N)c(SCC(=O)Nc2ccc(C(C)=O)cc2)[nH]c1=O	none
O=C1/C(=C\c2ccco2)SC(=S)N1CCS(=O)(=O)O	none
CCCCC(=O)Nc1sc2c(c1C(N)=O)CCN(C(C)=O)C2	none
COc1ccc(OC)c(S(=O)(=O)Nc2cc3c4c(c2)CCC(=O)N4CCC3)c1	none
C#CCn1c(=NC(=O)Cc2ccccc2)sc2cc(C(=O)OC)ccc21	none
CC(C)Oc1ccc(C(=O)Nc2nnc(-c3ccc4c(c3)OCO4)o2)cc1	none
CCCOc1ccc(-c2cc(C(=O)N=Nc3c(O)[nH]c4ccccc34)[nH]n2)cc1	none
CC(C)CCn1c(-c2ccco2)nc2ccccc21	none
N/C(=N/OC(=O)c1c(F)cccc1F)c1ccccn1	none
Cc1cccc(-c2nc3scc(CCN)n3n2)c1	none
CC(C)(C)NCC(O)COCCOc1ccc(Cl)cc1 (stereo not drawn)	none
Cc1ccc(C)n1CCNc1ccc(C(F)(F)F)cc1[N+](=O)[O-]	none
Cc1ccc(N2CCN(C(=O)N3CCOCC3)CC2)cc1Cl	none
CCOC(=O)c1oc2ccccc2c1NC(=O)/C=C\c1ccc2c(c1)OCO2	none
CC(C)(O)[C@@H]1Cc2cc3ccc(=O)oc3cc2O1	none
Cn1c(-c2ccccc2)c[nH]c1=S	none
Cc1ccc(-c2csc(/C(C#N)=C/Nc3ccc(Cl)c(C(F)(F)F)c3)n2)cc1	none
Cn1c(SCC(N)=O)nnc1-c1ccc(=O)n(C)c1	none
Cc1ccc(S(=O)(=O)N2CCN(c3ccc4nnc(C)n4n3)CC2)c(C)c1	none
Clc1ccccc1OCCn1c2ccccc2c2nc3ccccc3nc21	none
O=C(CCS(=O)(=O)c1ccc(Cl)cc1)Nc1nnc(-c2ccc(F)cc2)o1	RMI FANCM FP 34
CC1=C(Cl)C(=O)C(Cl)(Cl)C(Cl)C1=NS(=O)(=O)c1ccccc1 (stereo not drawn)	none
COc1ccc(-c2nn(-c3ccccc3)cc2/C=C2\SC(=O)NC2=S)cc1	RMI FANCM FP 27
Cc1occc1-c1nc2s/c(=C\c3ccc(-c4cccc(C(F)(F)F)c4)o3)c(=O)n2n1	RMI FANCM FP 16
O=C(NCc1ccco1)c1n[nH]nc1Nc1ccccc1	none
CCCCc1ccc(NC(=O)CC(C(=O)O)N2CCN(C)CC2)cc1 (stereo not drawn)	none
N#Cc1ccc(-c2cccnc2)[nH]c1=O	none
COC(=O)c1sc(-c2ccc(C(C)(C)C)cc2)cc1NC(=O)CN1CCCCC1	none
CC(C)N1CCc2c(sc(NC(=O)CCS(=O)(=O)c3ccc(Cl)cc3)c2C(N)=O)C1	none
CCC(=O)Nc1nc2cc3c(cc2s1)OCCO3	none
COc1ccc(N=Nc2cc(C)c3cc(C(C)C)ccc(C)c2-3)cc1	RMI FANCM FP -11
O=C1CC(c2ccc(O)cc2)Oc2cc(O)cc(O)c21 (stereo not drawn)	none
Cc1c(C)c2c(c(C)c1O)CC[C@@](C)(CCC[C@H](C)CCC[C@H](C)CCCC(C)C)O2	none
C/C(=N/NC(=O)c1[nH]nc(-c2ccccc2)c1C)c1ccc(Br)cc1	none
COC(=O)c1ccc(CSc2nc(=O)n3ccc(C)cc3n2)o1	none
CC1C(=O)NCCN1C(=O)c1ccc(S(=O)(=O)N(C)C)cc1 (stereo not drawn)	none
O=C(Nc1ccc(Br)cc1)c1cnc2n(c1=O)CCS2	none
COc1ccc(-c2c3c(nc4sc(C(=O)c5ccc6c(c5)OCCO6)c(N)c24)CC(C)(C)CC3=O)cc1	RMI FANCM FP -6
O=C(O[C@@H]1Cc2c(O)cc(O)cc2O[C@@H]1c1cc(O)c(=O)c2c(O)c(O)cc([C@H]3Oc4cc(O)cc(O)c4C[C@H]3O)c2c1)c1cc(O)c(O)c(O)c1	none
COc1ccc(C)cc1S(=O)(=O)NCc1ccsc1	none
NC(=O)C1Cc2ccccc2N1C(=O)c1cccs1 (stereo not drawn)	none
CCCCN1C(C)=CC(=C2C(=O)NC(=S)NC2=O)C=C1C	none
CCN1CCC[C@H]1CNC(=O)c1c(OC)ccc(I)c1O	none
COc1cccc(-n2c(=S)sc3c(=O)[nH]c(SCC(=O)N4CCCCC4)nc32)c1	none
Cc1ccc2oc(C(=O)NCCn3c(C)cc4ccccc43)cc2n1	RMI FANCM FP 26
CCOC(=O)C1=C(N)CC(C(=O)OCC)=C(N)C1	RMI FANCM FP 16
CCNc1nc(SCc2ccc([N+](=O)[O-])cc2)nc2sc3c(c12)CCC(C)C3 (stereo not drawn)	none
N#C/C(=C\Nc1ccc(S(=O)(=O)N=C(N)N)cc1)c1nc(-c2ccc([N+](=O)[O-])cc2)cs1	none
NC(=O)C1Cc2ccccc2N1C(=O)C1CC1 (stereo not drawn)	none
N#Cc1c(NC(=O)CCCS(=O)(=O)c2ccc(F)cc2)sc2c1CCC2	none
CSc1nccc(-c2ccc(Br)s2)n1	none
COc1ccc(-c2cc(-c3ccc(Cl)cc3)nc3sc(C(=O)N4CCOCC4)c(N)c23)cc1	RMI FANCM FP -18
COc1ccc(Cl)cc1C(=O)N1CCCC(c2nnc(-c3ccc4c(c3)OCO4)o2)C1 (stereo not drawn)	none
O=C(Nc1scc2c(C(=O)O)nn(-c3ccc(C(F)(F)F)cc3)c(=O)c12)c1c(F)cccc1Cl	none
O=C(CC1S/C(=N\N=C2CCCCC2)NC1=O)Nc1ccc([N+](=O)[O-])cc1 (stereo not drawn)	none
CC1(C)S[C@@H]2[C@H](NC(=O)COc3ccccc3)C(=O)N2[C@H]1C(=O)O	RMI FANCM FP 32
O=C(CCn1cnc2c([nH]c3ccccc32)c1=O)N1CCN(c2ccc(Cl)cc2)CC1	none
Nc1cc2c3c(c1)CCC(=O)N3CCC2	RMI FANCM FP 21
O=C1c2ccc(O)c(O)c2C(=O)c2c(O)ccc(O)c21	none
Oc1cc(O)c2c(c1)O[C@H](c1cc(O)c(O)c(O)c1)[C@H](O)[C@H]2c1c(O)cc(O)c2c1O[C@H](c1cc(O)c(O)c(O)c1)[C@H](O)[C@H]2c1c(O)cc(O)c2c1O[C@H](c1cc(O)c(O)c(O)c1)[C@H](O)C2	RMI FANCM FP -7
Cc1c(Cl)cccc1NC(=O)Cn1cnc2c(-c3ccccc3)csc2c1=O	none
CSc1ccccc1NC(=O)c1cc2nc(C)ccc2o1	none
CC1(C)CC2C1CCC1(C)OC2(C)CCC1O (stereo not drawn)	RMI FANCM FP -8
N#Cc1c(-c2cccnc2)c2c([nH]c1=O)-c1ccccc1SC2	RMI FANCM FP 33
CSc1ccccc1NC(=O)CCCn1nc(-c2ccc(F)cc2)ccc1=O	none
O=C1Cc2cc(NC(=O)c3cccs3)ccc2N1	none
N#Cc1c(N=Cc2cc(Br)cc(Br)c2O)sc2c1CCCC2	none
CN(C)S(=O)(=O)c1ccc(-c2csc(NC(=O)c3sc4ccccc4c3Cl)n2)cc1	none
CCOC(=O)C1=C(N)C(=O)N(c2ccccc2)C1	none
